Source: PubChem
KCNH2 3.1 block – blocks the human KCNH2 3.1 channel isoform. U2OS KCNH2 3.1, thallium flux FluxOr; stronger effect = lower value. AID 720553. 340,000 compounds, 0.95% hits. activity change, % (tested at about 1.8 µM);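 active = maximum activity change below -70%; inconclusive = maximum activity change from -70% to -50%; inactive = maximum activity change above -50%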;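 note: thallium influx rate constant from kinetic fluorescence after stimulation buffer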
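Kinetic fluorescence (2 min after stimulation buffer) measures Tl+ influx through KCNH2 3.1 expressed by viral transduction in U2OS cells; the rate constant is normalized against DMSO controls serving as positive and negative references.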
PTHR1 ag – PTHR1 (human) receptor agonism; Potency, µM (series often up to 115 µM), actives largely listed as activators; Q03431; HEK293 GP2 PTHR1 cells, GloSensor cAMP luminescence, 1 h; 410,000 compounds, 0.075% hits; AID 743266; note: nearly all actives have a fitted effect of over 55% in size
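HEK-293-derived GP2 cells expressing PTHR1 and a GloSensor cAMP reporter, 3,000/well, plated overnight, given luciferin plus IBMX (each 0.5 mM as added) for 1 h at 37 °C, then compound for 1 h at 37 °C. Luminescence was read after 15 min at room temperature.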
GRP78 ERSR act – inducers of ER stress response in human glioma cells | AID 602332 | Potency, µM, most hits filed as activators | 420,000 compounds, 0.02% hits | U87-MG GRP78 promoter luciferase reporter, 16 h; note: series mostly up to about 76 µM; nearly all actives have a fitted effect of over 35% in size
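ERSR induction read as luciferase luminescence (Bright-Glo, 10 min at room temperature) in stably transfected human U87-MG glioma cells exposed to compounds for 16 h, using GRP78 as sensor.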
RXFP1 antagonist – antagonists of human relaxin receptor RXFP1 | Q9HBX9 | HEK293-RXFP1, relaxin-stimulated cAMP HTRF, 30 min; stronger effect = lower value | activity change, negative = inhibition, % at 57.5 µM | 350,000 compounds, 0.59% hits | AID 1259400;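 active = activity change of -60% or lower, but not beyond a set lower limit; inconclusive = change between -60% and -40%, or beyond the set limit; inactive = change above -40%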
Target sequence (Q9HBX9 whole entry, looked up): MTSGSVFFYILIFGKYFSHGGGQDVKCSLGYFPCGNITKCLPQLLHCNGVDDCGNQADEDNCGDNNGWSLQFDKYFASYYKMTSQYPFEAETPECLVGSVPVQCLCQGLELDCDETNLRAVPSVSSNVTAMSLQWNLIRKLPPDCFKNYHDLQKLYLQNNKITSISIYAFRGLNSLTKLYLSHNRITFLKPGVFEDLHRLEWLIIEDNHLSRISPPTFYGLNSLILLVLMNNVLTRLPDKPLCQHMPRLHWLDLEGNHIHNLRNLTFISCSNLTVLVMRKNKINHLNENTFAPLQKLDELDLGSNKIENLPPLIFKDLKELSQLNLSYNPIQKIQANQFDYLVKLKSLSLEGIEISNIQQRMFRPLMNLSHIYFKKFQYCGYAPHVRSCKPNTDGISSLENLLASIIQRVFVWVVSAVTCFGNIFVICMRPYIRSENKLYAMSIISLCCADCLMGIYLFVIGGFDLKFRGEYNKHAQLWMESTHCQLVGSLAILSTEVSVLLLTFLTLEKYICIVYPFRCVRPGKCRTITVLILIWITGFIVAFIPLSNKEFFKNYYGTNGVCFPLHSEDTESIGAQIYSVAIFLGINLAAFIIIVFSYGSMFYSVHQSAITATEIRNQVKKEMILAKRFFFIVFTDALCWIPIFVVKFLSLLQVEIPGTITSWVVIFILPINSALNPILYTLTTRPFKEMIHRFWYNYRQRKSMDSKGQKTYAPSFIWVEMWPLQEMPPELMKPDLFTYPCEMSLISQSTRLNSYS
RXFP1 agonist – activates the human relaxin receptor RXFP1 | HEK293T-RXFP1 cAMP TR-FRET, 30 min; response scale: percent of porcine relaxin response, buffer zero | 370,000 compounds, 0.3% hits | Potency, µM (doses to about 57.5 µM), hits mostly activators | Q9HBX9 | AID 2676; note: nearly all actives have a fitted effect of over 60% in size
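HEK293 cells stably expressing RXFP1, treated 30 min at 37C with compounds plus PDE4 inhibitor Ro 20174; cAMP measured by HTRF TR-FRET. Normalized to buffer and 29 nM porcine relaxin; EC50 by Hill fit.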
hERG WT inh – KCNH2 (human, wildtype) channel inhibition; Q12809; U2OS, BacMam KCNH2, thallium flux FluxOr; stronger effect = lower value; activity change, % at 1.84 µM; 340,000 compounds, 0.37% hits; AID 720551;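 active = maximum activity change below -70%; inconclusive = maximum activity change between -70% and -50%; inactive = maximum activity change above -50%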
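U2OS cells were transduced with wild-type KCNH2 virus (2.03 x 10^8 / mL) for 4 h at room temperature, then cultured overnight at 37 C. Thallium flux was read with FluxOr dye. Rate constants were normalized to DMSO controls.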
Hits are given with their value. In the library only some 1.4% were active in any assay of this set; here they are far more common. Unless noted, calls come from the whole dose curve; as a rule, active = well fitted curve in the direction sought with a large enough effect; inconclusive = small, poorly fitted or top-dose-only effect, or another doubt; inactive = no such curve, though single readings can be large; an effect the other way counts as inactive or inconclusive.

CC(C)CN1CCC(=O)N([C@H](CSc2ccccc2)Cc2ccccc2)CC1 was read as KCNH2 3.1 block -101, PTHR1 ag inactive, GRP78 ERSR act inactive, RXFP1 agonist inactive and hERG WT inh inactive.
`N/C(=N\OC(=O)COc1ccc2ccccc2c1Br)c1ccccn1` gave KCNH2 3.1 block inactive, PTHR1 ag inactive, GRP78 ERSR act inactive, RXFP1 antagonist inactive, RXFP1 agonist 16µM and hERG WT inh inactive.
For O=C1CCCN1CCCNc1ncnc2c1[nH]c1ccc(Cl)cc12 the results were KCNH2 3.1 block inactive, PTHR1 ag inactive, GRP78 ERSR act inactive, RXFP1 antagonist inactive, RXFP1 agonist inactive and hERG WT inh inactive.
`COc1ccc(S(=O)(=O)Nc2c(C)nc3nc(C)[nH]n3c2=O)cc1` gave KCNH2 3.1 block inactive, PTHR1 ag inactive, GRP78 ERSR act inactive, RXFP1 antagonist inactive, RXFP1 agonist inactive and hERG WT inh inactive.
`CCOC(=O)C1CCCN(c2nc3c(S(=O)(=O)c4ccc(CC)cc4)nnn3c3ccc(Cl)cc23)C1` (stereo unspecified) gave PTHR1 ag inactive, GRP78 ERSR act inactive, RXFP1 antagonist inactive and RXFP1 agonist inactive.
Screening COc1cc(/C=C(\C#N)C(=O)Nc2ccc(C(=O)O)cc2)ccc1OC(=O)c1cccc(F)c1 returned KCNH2 3.1 block inactive, PTHR1 ag inactive, GRP78 ERSR act inactive, RXFP1 antagonist -83.1, RXFP1 agonist inactive and hERG WT inh inactive.
FC(F)(F)c1ccccc1-c1ccc2ncnc(NCc3cccs3)c2c1 was read as GRP78 ERSR act inactive.
CN(C)Cc1c(C(=O)N/N=C/c2ccc(OCc3c(F)cccc3Cl)cc2)nnn1-c1nonc1N was read as KCNH2 3.1 block -85.7, PTHR1 ag inactive, GRP78 ERSR act inactive, RXFP1 antagonist inactive, RXFP1 agonist inactive and hERG WT inh inactive.
`CCOc1ccc(Br)cc1CNCCSc1nnnn1-c1ccccc1` gave PTHR1 ag inactive, GRP78 ERSR act 32µM, RXFP1 antagonist inactive and RXFP1 agonist inactive.
For O=C(NCc1cccnc1)Nc1cccc(F)c1 the results were KCNH2 3.1 block inactive, PTHR1 ag inactive, GRP78 ERSR act inactive, RXFP1 antagonist inactive and RXFP1 agonist inactive.
COc1ccc(C(=O)NC(=S)Nc2ccc(N3CCCC3)cc2)cc1 was read as KCNH2 3.1 block -89.2, PTHR1 ag inactive, GRP78 ERSR act inactive, RXFP1 antagonist inactive, RXFP1 agonist inactive and hERG WT inh inactive.
`CCCn1c2ccccc2c2cnn(CC(=O)N(C)c3ccc(F)cc3)c(=O)c21` gave PTHR1 ag inactive, GRP78 ERSR act inactive, RXFP1 antagonist inactive and RXFP1 agonist inactive.
For N#Cc1c(-c2ccco2)nc(SCc2ccc(F)cc2)[nH]c1=O the results were KCNH2 3.1 block inactive, PTHR1 ag inactive, GRP78 ERSR act inactive, RXFP1 antagonist inactive, RXFP1 agonist 25µM and hERG WT inh inactive.
For COc1ccc(CN(C)C(=O)c2cccc(C(=O)N(C)Cc3ccc(OC)cc3)c2)cc1 the results were KCNH2 3.1 block inactive, PTHR1 ag inactive, GRP78 ERSR act inactive, RXFP1 antagonist inactive, RXFP1 agonist inactive and hERG WT inh inactive.
Screening COc1ccc(CCN(C)Cc2ccc(OCc3ccccc3)c(OC)c2)cc1OC returned KCNH2 3.1 block -79, PTHR1 ag inactive, GRP78 ERSR act inactive, RXFP1 antagonist inactive, RXFP1 agonist inactive and hERG WT inh inactive.
`O=C1NN(c2ccccc2)C(=O)C2C3C=CC(C4CC34)C12` (stereo unspecified) gave KCNH2 3.1 block inactive, PTHR1 ag inactive, GRP78 ERSR act inactive, RXFP1 antagonist inactive, RXFP1 agonist inactive and hERG WT inh -147.0.
`CC(/C=N/NC(=O)C(O)c1ccccc1)=C\c1ccccc1` (stereo unspecified) gave KCNH2 3.1 block -169, PTHR1 ag inactive, GRP78 ERSR act inactive, RXFP1 antagonist inactive, RXFP1 agonist inactive and hERG WT inh inactive.
For S=c1nc(COc2ccccc2)[nH]c2ccccc12 the results were KCNH2 3.1 block inactive, PTHR1 ag inactive, GRP78 ERSR act inactive, RXFP1 antagonist inactive, RXFP1 agonist inconclusive and hERG WT inh -91.
Screening CSc1ccc(CN(C)CC(=O)N(C)CC(=O)Nc2ccccc2Br)cc1 returned KCNH2 3.1 block inactive, PTHR1 ag inactive, GRP78 ERSR act inactive, RXFP1 antagonist inactive, RXFP1 agonist inactive and hERG WT inh inactive.
Screening CN(/N=C/c1cc([N+](=O)[O-])ccc1O)c1ccccc1 returned KCNH2 3.1 block inactive, PTHR1 ag inactive, GRP78 ERSR act inactive, RXFP1 antagonist inactive, RXFP1 agonist inactive and hERG WT inh inactive.
Screening CC1(c2ccc3ccccc3c2)NC(=O)N(CC(=O)O)C1=O (stereo unspecified) returned KCNH2 3.1 block inactive, PTHR1 ag inactive, GRP78 ERSR act inactive, RXFP1 antagonist inactive, RXFP1 agonist inactive and hERG WT inh inactive.
For COc1ccccc1NC(=O)Nc1nc(CC(=O)NCc2ccc(F)cc2)cs1 the results were KCNH2 3.1 block inactive, PTHR1 ag inactive, GRP78 ERSR act inactive, RXFP1 antagonist -76, RXFP1 agonist inactive and hERG WT inh inactive.
`COc1ccccc1C1c2[nH]c3ccccc3c2C[C@H]2C(=O)N(C3CCN(Cc4ccccc4)CC3)CC(=O)N12` (stereo partly specified) gave KCNH2 3.1 block inactive, PTHR1 ag inactive, GRP78 ERSR act inactive, RXFP1 antagonist inactive, RXFP1 agonist inactive and hERG WT inh -106.
Screening CCOc1ccccc1CN1CCC(Oc2ccc(C(=O)NCc3ccccn3)cc2)CC1 returned KCNH2 3.1 block inactive, PTHR1 ag inactive, GRP78 ERSR act inactive, RXFP1 antagonist inactive, RXFP1 agonist inactive and hERG WT inh inactive.
For O=C(Nc1ccc(Nc2ccccc2)cc1)c1ccco1 the results were KCNH2 3.1 block inactive, PTHR1 ag inactive, GRP78 ERSR act inconclusive, RXFP1 antagonist -81, RXFP1 agonist inactive and hERG WT inh inactive.
Screening CCOc1cc(CNCCCN2CCOCC2)cc(Br)c1OCc1ccccc1Cl returned KCNH2 3.1 block inactive, PTHR1 ag inactive, GRP78 ERSR act inactive, RXFP1 antagonist -92, RXFP1 agonist inactive and hERG WT inh inactive.
Screening COc1ccc(C[C@H]2CN3C(=NC[C@H]3Cc3ccccc3)N2CCNC(=O)CCC2CCCCC2)cc1 returned KCNH2 3.1 block inconclusive, PTHR1 ag inactive, GRP78 ERSR act inactive, RXFP1 agonist inactive and hERG WT inh -107.2.
COc1ccc2[nH]c(CN3CCC(CO)(CCOc4ccccc4)CC3)c(C)c2c1 was read as KCNH2 3.1 block inactive, PTHR1 ag inactive, GRP78 ERSR act inactive, RXFP1 antagonist -71, RXFP1 agonist inactive and hERG WT inh inactive.
`COC(=O)c1ccc(C(C(=O)NCc2ccccc2)N(Cc2ccco2)C(=O)c2cnccn2)cc1` (stereo unspecified) gave KCNH2 3.1 block inactive, PTHR1 ag inactive, GRP78 ERSR act inactive, RXFP1 antagonist inactive, RXFP1 agonist inactive and hERG WT inh inactive.
